Rows were chosen to be rich in hits. Some 3.4% of all compounds tested hit in one or more screens of this group.
GPR151 ag – activates the human receptor GPR151 | Q8TDV0 | PathHunter beta-arrestin GPR151 cells, luminescence | activation, % at 11.2 µM | actives 1% (n = 650,000) | AID 1508602; in the data active means activation above about 4.9%
MITF inh – blocks human microphthalmia-associated transcription factor; O75030; AlphaScreen MITF homodimerization, bead proximity signal; inhibition, % at 2.6 µM; actives 0.91% (n = 650,000); AID 1259374; in the data active means inhibition above about 50%
Target sequence (O75030 whole entry, looked up): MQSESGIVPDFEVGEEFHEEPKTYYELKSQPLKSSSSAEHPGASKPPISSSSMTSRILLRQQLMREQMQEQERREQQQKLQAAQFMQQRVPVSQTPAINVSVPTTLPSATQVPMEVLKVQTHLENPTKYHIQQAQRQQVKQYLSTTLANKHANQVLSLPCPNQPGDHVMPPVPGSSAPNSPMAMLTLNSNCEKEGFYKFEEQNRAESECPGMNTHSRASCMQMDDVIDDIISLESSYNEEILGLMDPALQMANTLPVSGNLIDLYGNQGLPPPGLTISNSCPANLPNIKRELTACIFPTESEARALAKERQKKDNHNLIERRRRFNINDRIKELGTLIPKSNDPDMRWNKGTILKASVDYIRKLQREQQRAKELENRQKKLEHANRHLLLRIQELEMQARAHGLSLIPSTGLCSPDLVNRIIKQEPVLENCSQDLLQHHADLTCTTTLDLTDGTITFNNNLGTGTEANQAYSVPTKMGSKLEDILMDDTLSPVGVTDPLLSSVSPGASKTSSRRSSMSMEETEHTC
TEAD-YAP block – TEAD-YAP interaction inhibition; inhibition, % at 9.12 µM; actives 1.4% (n = 640,000); AID 1259422; HEK-TIYL cells, TEAD-Gal4/YAP UAS-luciferase luminescence; in the data active means inhibition above about 32%
FBW7 act – activators of human E3 ligase FBW7; AID 1259310; Q969H0; actives 0.13% (n = 650,000); AlphaScreen FBW7–phospho-cyclin E peptide binding, activator screen; normalized activity (activation), % at 26.1 µM; in the data active means normalized activity above about 1.9%;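 further: purified mutant Fbw7 with reduced substrate affinity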
Hits are given with their value.

Cc1cc2ncn(CC3CCN(C(=O)c4ccccc4Br)CC3)c2cc1C was read as GPR151 ag inactive, MITF inh inactive, TEAD-YAP block 40.2 and FBW7 act inactive.
Screening N#Cc1c(NCCN)nc(-c2ccco2)c2c1CCCC2 returned GPR151 ag inactive, MITF inh inactive, TEAD-YAP block 34 and FBW7 act inactive.
For CCN(CC)C(=O)C1CCCN(c2cc(NCCc3ccc(OC)cc3)nc(N)n2)C1 (configuration not stated) the results were GPR151 ag inactive, MITF inh inactive, TEAD-YAP block inactive and FBW7 act inactive.
`O=C1OC(c2ccc(Cl)c([N+](=O)[O-])c2)=N/C1=C\c1cccc(F)c1` gave GPR151 ag inactive, MITF inh inactive, TEAD-YAP block inactive and FBW7 act 2.0.
Screening COc1cc([C@@H]2c3cc4c(cc3[C@H](O)C3COC(=O)[C@@H]32)OCO4)cc(OC)c1OC (some centres not stated) returned GPR151 ag inactive, MITF inh inactive, TEAD-YAP block 55.2 and FBW7 act inactive.
`CC(=O)c1cc2c(cc1NS(=O)(=O)c1ccccc1)OCO2` gave GPR151 ag inactive, MITF inh inactive, TEAD-YAP block inactive and FBW7 act inactive.
For N#Cc1ccc(CSC2=Nc3ccccc3C3CC=NN23)cc1 (configuration not stated) the results were GPR151 ag inactive, MITF inh inactive, TEAD-YAP block inactive and FBW7 act inactive.
`O=C(Nc1noc2ccccc12)c1ccc(F)cc1` gave GPR151 ag inactive, MITF inh inactive, TEAD-YAP block 44 and FBW7 act inactive.
`c1ccc2c(c1)Cc1cc3ccccc3nc1-2` gave GPR151 ag inactive, MITF inh inactive, TEAD-YAP block 47 and FBW7 act inactive.
For CCOC(=O)COc1ccc2oc(=O)c(-c3ccccc3)c(C)c2c1 the results were GPR151 ag inactive, MITF inh inactive, TEAD-YAP block inactive and FBW7 act inactive.
COc1cc(C(=O)/C=C/Nc2ccc(O)cc2C)cc(OC)c1OC was read as GPR151 ag inactive, MITF inh inactive, TEAD-YAP block inactive and FBW7 act inactive.
COCc1c(C(=O)N/N=C\c2cccc(OC)c2)nnn1-c1nonc1N was read as GPR151 ag inactive, MITF inh inactive, TEAD-YAP block inactive and FBW7 act inactive.
`c1cncc(-c2csc(Nc3ccnc(Nc4ccc(N5CCOCC5)cc4)c3)n2)c1` gave GPR151 ag inactive, MITF inh inactive, TEAD-YAP block 33.1 and FBW7 act inactive.
Screening Cc1nc(N2CCC(NCC(C)(C)CO)CC2)nc2cc3c(cc12)CCC3 returned GPR151 ag inactive, MITF inh inactive, TEAD-YAP block inactive and FBW7 act inactive.
Screening CCCc1ccc(OCC(=O)Nc2nccs2)cc1 returned GPR151 ag inactive, MITF inh inactive, TEAD-YAP block 81 and FBW7 act inactive.
`C=CCc1cccc(Cl)c1OCCCN1CCN(C)CC1` gave GPR151 ag inactive, MITF inh inactive, TEAD-YAP block inactive and FBW7 act inactive.
`CC1Cc2ccccc2N1C(=O)CSc1nnc(Cc2ccccc2)n1C` (configuration not stated) gave GPR151 ag inactive, MITF inh inactive, TEAD-YAP block 49 and FBW7 act inactive.
CCN1/C(=C/c2ccc3cc(C)ccc3[n+]2C)Sc2ccc3ccsc3c21 was read as GPR151 ag inactive, MITF inh inactive, TEAD-YAP block 76.5 and FBW7 act inactive.
`O=C(CSc1ncccn1)N/N=C/c1c(O)ccc2ccccc12` gave GPR151 ag inactive, MITF inh inactive, TEAD-YAP block inactive and FBW7 act inactive.
`CN(CCO)c1ccc(CN2CCc3c(nc(N4CCOCC4)[nH]c3=O)C2)cc1` gave GPR151 ag inactive, MITF inh inactive, TEAD-YAP block inactive and FBW7 act inactive.
Screening O=C(N/N=C/c1cc(Cl)cc(Cl)c1O)c1ccncc1 returned GPR151 ag inactive, MITF inh 96, TEAD-YAP block 32 and FBW7 act inactive.
`Cc1oc(-c2ccccc2Cl)nc1CSCC(=O)N1CCCC1` gave GPR151 ag inactive, MITF inh inactive, TEAD-YAP block 58 and FBW7 act inactive.
CCN1C(=O)C(c2ccc(F)cc2)C2(CCN(C(=O)Cc3cccs3)CC2)C1=O (configuration not stated) was read as GPR151 ag inactive, MITF inh inactive, TEAD-YAP block inactive and FBW7 act inactive.
COc1ccc(OC)c(N(C(=O)c2ccco2)C(C(=O)NC2CCCC2)c2cccnc2)c1 (configuration not stated) was read as GPR151 ag inactive, MITF inh inactive, TEAD-YAP block inactive and FBW7 act inactive.
CCOc1ccc(-c2cn(-c3ccccc3)c3[n+]2CCS3)cc1 was read as GPR151 ag inactive, MITF inh inactive, TEAD-YAP block 65.1 and FBW7 act inactive.
COc1ccccc1N1CCN(c2nc(NCCO)c3cnn(C)c3n2)CC1 was read as GPR151 ag inactive, MITF inh inactive, TEAD-YAP block 36 and FBW7 act inactive.
COc1ccc(OC)c(NC(=O)CN2C(=O)NC(C)(c3ccc4ccccc4c3)C2=O)c1 (configuration not stated) was read as GPR151 ag inactive, MITF inh inactive, TEAD-YAP block inactive and FBW7 act inactive.
O=C1NC(=S)NC(=O)C1=Cc1cn(-c2ccccc2)nc1-c1cccs1 was read as GPR151 ag inactive, MITF inh 75, TEAD-YAP block inactive and FBW7 act inactive.
Cc1ccc(-c2cn3ccccc3n2)cc1 was read as GPR151 ag inactive, MITF inh inactive, TEAD-YAP block 53.0 and FBW7 act inactive.
`CCCCOCC(O)Cn1c2ccccc2c2ccccc21` (configuration not stated) gave GPR151 ag inactive, MITF inh inactive, TEAD-YAP block inactive and FBW7 act inactive.
Screening COCCCN=C1NN=C(c2cc(C)n(Cc3ccco3)c2C)CS1 returned GPR151 ag inactive, MITF inh inactive, TEAD-YAP block 46 and FBW7 act inactive.
For COC(=O)CC1(O)c2ccccc2C(=O)N1Cc1ccccc1 (configuration not stated) the results were GPR151 ag inactive, MITF inh inactive, TEAD-YAP block inactive and FBW7 act inactive.
For Cc1cc(NCc2ccco2)n2c(n1)nc1ccccc12 the results were GPR151 ag inactive, MITF inh inactive, TEAD-YAP block inactive and FBW7 act inactive.
For O=C(Nc1ccc([N+](=O)[O-])cc1Br)c1ccccc1O the results were GPR151 ag inactive, MITF inh inactive, TEAD-YAP block 78 and FBW7 act inactive.
`CCOc1ccc(/C=C2/NC(=O)N(CC(=O)Nc3cccc(C)c3)C2=O)c(OCC)c1` gave GPR151 ag inactive, MITF inh inactive, TEAD-YAP block inactive and FBW7 act 2.8.
COc1ccc(-n2nc3ccc(NC(=O)c4cccc(Br)c4)cc3n2)cc1 was read as GPR151 ag inactive, MITF inh inactive, TEAD-YAP block inactive and FBW7 act inactive.
For Cc1cncc2cccc(NC3CCCN(C(=O)C(O)c4ccc(Cl)cc4)C3)c12 (configuration not stated) the results were GPR151 ag inactive, MITF inh inactive, TEAD-YAP block 42 and FBW7 act inactive.
`Cc1ccccc1OCCCC(=O)Nc1nnc(C(C)C)s1` gave GPR151 ag inactive, MITF inh inactive, TEAD-YAP block inactive and FBW7 act inactive.
Screening COc1ccccc1NC(CC(=O)c1ccccc1)C(=O)O (configuration not stated) returned GPR151 ag inactive, MITF inh inactive, TEAD-YAP block 54 and FBW7 act inactive.
